# Assay results from PubChem BioAssay (NCATS).
# Values joined by “and” are separate entries in the source; they are usually repeats but may differ in a detail not shown here. Equal entries are not always repeated. Results filed as inconclusive are left out. Where a call stands in place of a potency, no number is given. Unmarked numbers belong to inactive results. Active and inactive are the calls of the source. Unless noted, the call rests on the fitted dose curve; in most records, active means well fitted curve in the direction sought with a large enough effect; inconclusive means small, poorly fitted or top-dose-only effect, or another doubt; inactive means no such curve, though single readings can be large; an effect the other way counts as inactive or inconclusive.
# Tests used:
# [1] = qHTS to identify inhibitors of the type 1 interferon - major histocompatibility complex class I in skeletal muscle: primary screen against the NCATS Pharmaceutical Collection (AID 1347407);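 further: luminescence of HiBiT knocked into endogenous HLA-B as interferon-induced MHC class I level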
# Procedure, shortened: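 Immortalized human myoblasts (C25cl48) with HiBiT knocked into endogenous HLA-B*08:01 were stimulated with 4.0 ng/ml IFN-beta and treated with compounds ([…] top 46 uM) for 24 hrs at 37 C. HiBiT lytic luminescence read.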
# [2] = target: Protein phosphatase 1D (Homo sapiens) (UniProt O15297); assay: RapidFire Mass Spectrometry qHTS Assay for Modulators of WT P53-Induced Phosphatase 1 (WIP1) (AID 1347424);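 further: amount of dephosphorylated VEPPL-S-QETFS peptide product formed by WIP1; series mostly up to about 63 µM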
# Chain of Protein phosphatase 1D (Homo sapiens) (O15297 whole entry, looked up): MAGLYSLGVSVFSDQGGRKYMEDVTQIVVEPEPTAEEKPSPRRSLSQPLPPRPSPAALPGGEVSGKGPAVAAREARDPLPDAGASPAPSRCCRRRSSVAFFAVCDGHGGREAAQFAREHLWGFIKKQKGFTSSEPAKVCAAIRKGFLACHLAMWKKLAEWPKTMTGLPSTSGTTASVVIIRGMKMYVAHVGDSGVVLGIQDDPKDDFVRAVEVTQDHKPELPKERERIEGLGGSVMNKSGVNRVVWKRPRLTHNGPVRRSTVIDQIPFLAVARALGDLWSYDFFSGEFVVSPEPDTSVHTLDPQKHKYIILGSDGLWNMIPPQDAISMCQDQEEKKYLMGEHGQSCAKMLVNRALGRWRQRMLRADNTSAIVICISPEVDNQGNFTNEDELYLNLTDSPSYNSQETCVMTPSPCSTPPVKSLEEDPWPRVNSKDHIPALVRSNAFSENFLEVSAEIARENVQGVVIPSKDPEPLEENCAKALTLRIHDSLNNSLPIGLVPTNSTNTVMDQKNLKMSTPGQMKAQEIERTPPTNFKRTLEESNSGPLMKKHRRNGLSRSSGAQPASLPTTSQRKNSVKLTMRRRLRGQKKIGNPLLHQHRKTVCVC
# Procedure, shortened: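 Mass-spectrometric measurement of dephosphorylated peptide after a 5 min room-temperature reaction of 10 nM WIP1 with 2 uM phosphopeptide, following 1 h compound preincubation in 30 mM MgCl2 buffer.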
# [3] = target: Protein phosphatase 1D (Homo sapiens) (UniProt O15297); assay: Rhodamine-PBP qHTS Assay for Modulators of WT P53-Induced Phosphatase 1 (WIP1) (AID 1347425)
# Procedure, shortened: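 Steps: enzyme with Rh-PBP sensor and compounds, room-temperature incubation of 1 hr, baseline read, addition of VEPPL-pS-QETFS (10 uM final), kinetic fluorescence reads at 525/598 nm. Activity equals final minus baseline signal.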
# [4] = target: Calcium and integrin-binding protein 1 (Homo sapiens) (UniProt Q99828); assay: Primary qHTS for Identification of Calcium Integrin Binding Protein 1 (CIB1) Competitor (AID 1508620);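 further: GST tagged CIB1 binding a fluorescein labelled alphaIIb integrin peptide tracer; top concentration of the series differs between compounds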
# Chain of Calcium and integrin-binding protein 1 (Homo sapiens) (Q99828 whole entry, looked up): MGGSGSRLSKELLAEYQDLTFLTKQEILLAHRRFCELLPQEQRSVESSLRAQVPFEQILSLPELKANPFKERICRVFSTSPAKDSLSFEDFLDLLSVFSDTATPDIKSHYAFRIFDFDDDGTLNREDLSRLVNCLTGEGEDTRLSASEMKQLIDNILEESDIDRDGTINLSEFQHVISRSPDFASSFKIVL
# Procedure, shortened: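 Fluorescence polarization competition: CIB1-GST (1 uM final) preincubated with compound 15 min at room temperature, then FITC-labeled alphaIIb peptide (100 nM final) added for another 15 min. Polarization read at Ex 480/Em 540.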
# [5] = Primary qHTS for small molecule stabilizers of the endoplasmic reticulum resident proteome: Secreted ER Calcium Modulated Protein (SERCaMP) assay (AID 1508630)
# Procedure, shortened: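 The SH-SY5Y reporter protocol was run at 3 concentrations up to 38.3 uM (primary) or 11 concentrations (follow-up): 16 h compound, 100 nM thapsigargin for 4 h, then extracellular luciferase luminescence.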
# [6] = A High-Content qHTS Against Drug Library for the Identification of Small Molecules that Inhibit DYT1 Early Onset Primary Dystonia-Associated Cell Pathology (AID 1645839; calls by dose curve; further: series mostly up to about 46 µM)
# Procedure, shortened: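 Induced EGFP-delE TorsinA cells are imaged after 48 h of compound treatment. Punctate fusion-protein distribution gives the %pathology value, while nuclei counts flag toxicity. Wild-type EGFP-hTOR1A cells define the normal pattern.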
# [7] = target: Cytochrome P450 2D6 (Homo sapiens) (UniProt P10635); assay: Cytochrome P450 family 2 subfamily D member 6 (CYP2D6) small molecule antagonists: luciferase biochemical (cell-free) qHTS assay (AID 1645840; active means well fitted curve in the direction sought with a large enough effect in the repeat runs; an effect the other way counts as inactive or inconclusive; further: nearly all actives have a fitted effect of over 55% in size; further: potency means the concentration at half of the fitted maximal effect)
# Chain of Cytochrome P450 2D6 (Homo sapiens) (P10635 whole entry, looked up): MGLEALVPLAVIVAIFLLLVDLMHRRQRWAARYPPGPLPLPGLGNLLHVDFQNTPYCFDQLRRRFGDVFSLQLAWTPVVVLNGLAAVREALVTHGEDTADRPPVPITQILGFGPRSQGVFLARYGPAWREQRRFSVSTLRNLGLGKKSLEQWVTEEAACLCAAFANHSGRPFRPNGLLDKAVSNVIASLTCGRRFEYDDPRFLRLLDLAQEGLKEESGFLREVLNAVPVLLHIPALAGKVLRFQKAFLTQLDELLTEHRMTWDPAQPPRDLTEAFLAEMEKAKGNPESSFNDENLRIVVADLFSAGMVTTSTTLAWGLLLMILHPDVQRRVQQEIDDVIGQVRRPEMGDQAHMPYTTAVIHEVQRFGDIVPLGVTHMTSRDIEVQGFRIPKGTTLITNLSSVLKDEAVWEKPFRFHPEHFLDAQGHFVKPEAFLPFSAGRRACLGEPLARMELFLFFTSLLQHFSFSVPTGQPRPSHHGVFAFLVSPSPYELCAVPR
# Procedure, shortened: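 P450-Glo CYP2D6 system: proluciferin substrate converted by enzyme to luciferin, read by luminescence proportional to activity. Enzyme-substrate mix with compound 10 min at room temperature, then NADPH regeneration 1 h before detection reagent.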
# [8] = target: Cytochrome P450 2C9 (Homo sapiens) (UniProt P11712); assay: Cytochrome P450 family 2 subfamily C member 9 (CYP2C9) small molecule antagonists: luciferase biochemical (cell-free) qHTS assay (AID 1645842; active means well fitted curve in the direction sought with a large enough effect in the repeat runs; an effect the other way counts as inactive or inconclusive; further: nearly all actives have a fitted effect of over 55% in size; further: potency means the concentration at half of the fitted maximal effect)
# Chain of Cytochrome P450 2C9 (Homo sapiens) (P11712 whole entry, looked up): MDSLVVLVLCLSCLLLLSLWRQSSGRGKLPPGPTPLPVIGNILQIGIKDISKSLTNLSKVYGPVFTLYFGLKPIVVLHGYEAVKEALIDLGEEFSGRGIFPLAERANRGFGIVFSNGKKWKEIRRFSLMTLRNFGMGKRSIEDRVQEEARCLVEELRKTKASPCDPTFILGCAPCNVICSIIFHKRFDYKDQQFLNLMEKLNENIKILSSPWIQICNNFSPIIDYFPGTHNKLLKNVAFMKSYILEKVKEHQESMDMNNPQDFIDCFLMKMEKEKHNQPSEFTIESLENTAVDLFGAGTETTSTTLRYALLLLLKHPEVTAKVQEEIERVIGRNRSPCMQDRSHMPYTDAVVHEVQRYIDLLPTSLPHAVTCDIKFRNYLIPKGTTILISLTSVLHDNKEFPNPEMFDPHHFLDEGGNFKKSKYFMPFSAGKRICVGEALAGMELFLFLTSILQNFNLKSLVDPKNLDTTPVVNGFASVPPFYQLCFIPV
# Procedure, shortened: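 P450-Glo CYP2C9 system: proluciferin substrate with enzyme in mix containing 0.4% BSA, 10 min at room temperature, then NADPH regeneration solution added and incubated 1 h at 37C. Detection reagent stopped reaction; luminescence read after 20 min as RLU.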
# [9] = Primary qHTS for inhibitors of nuclear receptor binding SET domain protein 2 (NSD2) in an isogenic RCH-ACV NSD2 p.E1099K mutant (9B) (AID 1645876); further: nearly all actives have a fitted effect of over 70% in size
# [10] = Primary qHTS for inhibitors of nuclear receptor binding SET domain protein 2 (NSD2) in an RCH-ACV wild type WT cells (2C) (AID 1645877); further: nearly all actives have a fitted effect of over 70% in size; further: potency means the concentration at half of the fitted maximal effect
# [11] = Primary qHTS for inhibitors of La Crosse Virus (LACV) - induced cell death in SH-SY5Y cells (AID 1508616);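 further: top concentration of the series differs between compounds; higher means more rescue of cells from virus-induced death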
# Procedure, shortened: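 Screening measures cell viability in LACV-infected SH-SY5Y cultures. Compound was added before virus (0.01 MOI), and ATP was detected by luminescence 6 days later.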
# [12] = Confirmatory qHTS for small molecule stabilizers of the endoplasmic reticulum resident proteome: Secreted ER Calcium Modulated Protein (SERCaMP) assay (AID 1508628); further: potency means the concentration at half of the fitted maximal effect; nearly all actives have a fitted effect of over 40% in size
# Procedure, shortened: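 GLuc-SERCaMP-expressing SH-SY5Y cells, pretreated 16 h with compound, are challenged with thapsigargin to empty ER calcium stores; after 4 h, coelenterazine is added directly to the medium and luminescence is imaged.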
SMILES,outcome [1],outcome [2],outcome [3],outcome [4],outcome [5],Potency [6],Potency [7],Potency [8],Potency [9],Potency [10],outcome [11],Potency [12]
Cc1cc(O)cc(C)c1Cl,inactive,inactive,inactive,inactive,inactive,inactive,inactive,inactive,inactive,inactive,,
CC(=O)SC[C@@H](Cc1ccccc1)C(=O)NCC(=O)OCc1ccccc1,inactive,inactive,inactive,inactive,,inactive,6.17 µM (active),1.23 µM (active),,,,
CC1(C)[C@@H](OC(=O)CCC(=O)O)CC[C@]2(C)[C@H]3C(=O)C=C4[C@@H]5C[C@@](C)(C(=O)O)CC[C@]5(C)CC[C@@]4(C)[C@]3(C)CC[C@@H]12,inactive,,,,inactive,inactive,inactive,inactive,inactive,inactive,inactive,
O=C(O)[C@@H]1[C@H]2C[C@H]3c4[nH]c5ccccc5c4CCN3C[C@@H]2CC[C@@H]1O,inactive,,inactive,,inactive,inactive,0.977 µM (active),inactive,inactive,inactive,inactive,
CC(=O)N[C@@H](Cc1ccc(O)cc1)C(=O)O,inactive,,inactive,inactive,inactive,inactive,inactive,inactive,inactive,,inactive,
CC(=O)[C@@]1(O)CC[C@H]2[C@@H]3C[C@H](C)C4=CC(=O)C=C[C@]4(C)[C@@]3(F)[C@@H](O)C[C@@]21C,inactive,inactive,inactive,inactive,inactive,inactive,inactive,4.36 µM (active),inactive,3 nM (active),,
Nc1ccc(C(=O)Oc2ccccc2)c(O)c1,inactive,inactive,inactive,inactive,inactive,inactive,inactive,,inactive,inactive,,
Cc1[nH]c(C)c(Cl)c(=O)c1Cl,inactive,inactive,inactive,inactive,inactive,inactive,inactive,,inactive,inactive,,
O=C(O)Cn1c(C(=O)Nc2nc(-c3ccccc3Cl)cs2)cc2ccccc21,inactive,,,inactive,,,,inactive,inactive,,inactive,
Cc1cccc(Nc2ccccc2C(=O)O)c1C,inactive,inactive,inactive,inactive,inactive,,inactive,,inactive,inactive,,
CCCCC1(COC(=O)CCC(=O)O)C(=O)N(c2ccccc2)N(c2ccccc2)C1=O,,inactive,inactive,inactive,inactive,inactive,,,inactive,,inactive,
CC(N)CCCC(C)(C)O (configuration not stated),inactive,inactive,inactive,inactive,,,inactive,inactive,inactive,inactive,,
CO[C@@]1(NC(=O)C(C(=O)O)c2ccc(O)cc2)C(=O)N2C(C(=O)O)=C(CSc3nnnn3C)CO[C@@H]21 (some centres not stated),inactive,inactive,inactive,inactive,,inactive,,,inactive,inactive,,
Nc1c2c(nc3c1CCC3)CCCC2,inactive,inactive,inactive,inactive,inactive,inactive,12.3 µM (active),inactive,inactive,inactive,,
CC(=O)OCC(COC(C)=O)OC(C)=O,inactive,inactive,inactive,inactive,inactive,inactive,inactive,inactive,inactive,inactive,,
NS(=O)(=O)c1cc(-c2nn[nH]n2)c(NCc2cccs2)cc1Cl,inactive,inactive,,inactive,inactive,inactive,inactive,10.7 µM (active) and 19.5 µM (active),inactive,inactive,inactive,
NC(=O)CC[C@@H](N)C(=O)O,inactive,inactive,inactive,inactive,,inactive,,inactive,inactive,inactive,,
Cc1c(NC(C)C)c(=O)n(-c2ccccc2)n1C,inactive,inactive,inactive,inactive,,inactive,,inactive,inactive,inactive,,
O=C(CCBr)N1CCN(C(=O)CCBr)CC1,inactive,inactive,inactive,inactive,inactive,inactive,,inactive,inactive,inactive,,
CCc1cccc(CC)c1NC(=O)CN(CC(=O)O)CC(=O)O,inactive,inactive,inactive,inactive,inactive,inactive,inactive,inactive,inactive,inactive,,
OC(CCN1CCCC1)(c1ccccc1)C1CCCCC1 (configuration not stated),inactive,,inactive,,,inactive,,,,,inactive,3.98 µM (active)
c1ccc2[nH]ccc2c1,,inactive,inactive,inactive,,inactive,inactive,inactive,inactive,,inactive,
NC(=O)CCCCC1CCSS1 (configuration not stated),inactive,inactive,inactive,inactive,,inactive,inactive,inactive,inactive,inactive,,
CCN[C@H]1CN(CCCOC)S(=O)(=O)c2sc(S(N)(=O)=O)cc21,inactive,inactive,inactive,inactive,,inactive,,,inactive,inactive,,
O=C(NCN1CCOCC1)c1cnccn1,inactive,inactive,inactive,inactive,,inactive,inactive,inactive,inactive,,,
O=C1c2ccccc2S(=O)(=O)N1CCCCN1CCN(c2ncccn2)CC1,inactive,inactive,inactive,inactive,inactive,inactive,0.871 µM (active),11 µM (active),inactive,inactive,,
C=CCN1C[C@H](C(=O)N(CCCN(C)C)C(=O)NCC)C[C@@H]2c3cccc4[nH]cc(c34)C[C@H]21,inactive,inactive,inactive,inactive,inactive,inactive,1.55 µM (active),,inactive,inactive,,
